# Compound activity deposited in PubChem by National Center for Advancing Translational Sciences (NCATS).
# Sampled rows, rich in hits. Any-hit rate of the full collection: about 6.6%.
# KB-V1 MDR tox: KB-V1 MDR subline cytotoxicity; 400,000 compounds, 3.4% hits; AID 1347076; Potency, µM (doses to about 46.1 µM), usual class: cytotoxic; KB-V1 MDR cells viability, CellTiter-Glo, 72 h; further: on the % scale 0 is the no-effect control and ±100 the full control effect; nearly all actives have a fitted effect of over 60% in size
#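 Cytotoxicity toward P-gp-expressing KB-V1 cells was determined as loss of CellTiter-Glo luminescence after 72 h at 37 degrees C. Compounds were tested in quantitative HTS format across a concentration range, with curves fitted to normalized data.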
# HT1080NT lethal: kills 2HG-producing HT-1080-NT fibrosarcoma cells | HT-1080-NT fibrosarcoma viability, CellTiter-Glo ATP luminescence, 48 h | AID 686970 | 360,000 compounds, 1.6% hits | Potency, µM (titrated, usually from 46.1 µM), without a hit: at the top dose activity, negative = less viability, usual class: cytotoxic;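 further: NT is the 2HG producing partner of a matched IDH1 knockdown line; 0% = DMSO-treated cells and -100% = media-only wells without cells; nearly all actives have a fitted effect of over 55% in size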
#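 Read-out is CellTiter-Glo luminescence after 10 minutes at room temperature, following 48 hours' compound treatment of HT-1080-NT cells (750 cells/well, RPMI, 5% FBS, 37 degrees C).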
# TGFb inhibitor: inhibitors of TGF-b signaling. HepG2 CAGA-GFP TGF-b/SMAD3 reporter, GFP fluorescence, 18 h; TGF-beta stimulated, 500 pg/mL final. Potency, µM (top dose mostly 46.1 µM), without a hit: at the top dose activity, negative = inhibition, usual class: inhibitors. 410,000 compounds, 1.2% hits. AID 588855; further: on the % scale 0 is the no-effect control and ±100 the full control effect; nearly all actives have a fitted effect of over 65% in size
#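 Using HEPG2 CAGA-GFP reporter cells at 1000 cells/well, we pinned test compounds, stimulated with recombinant TGF-beta (500 pg/mL final) and measured total well GFP after 18 h.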
# KB-3-1 tox: kills parental KB-3-1 adenocarcinoma cells; 400,000 compounds, 1.4% hits; Potency, µM (doses to about 46.1 µM), hits mostly cytotoxic; KB-3-1 viability, CellTiter-Glo ATP luminescence, 72 h; further: on the % scale 0 is the no-effect control and ±100 the full control effect; nearly all actives have a fitted effect of over 60% in size
#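 Cells are dispensed, compounds pinned in, plates held at 37 °C for 72 h, then CellTiter-Glo is added and luminescence read after 10 minutes. Cell line: parental KB-3-1 in phenol-red-free DMEM, 10% FBS.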
# HepG2 tox: HepG2 cytotoxicity, counter-screen for TGF-b inhibitors. HepG2 CAGA-GFP viability, ATP luminescence, 18 h. Potency, µM (doses to about 46.1 µM), for inactives: top-dose activity change, negative = cytotoxicity, most hits filed as cytotoxic. 410,000 compounds, 0.76% hits. AID 588856
#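 HepG2 CAGA-GFP cells (1000/well, DMEM with 1% FBS) received compound, then TGF-beta at 500 pg/mL final, and were incubated 18 hours at 37 degrees C. Viability was read by CellTiter-Glo luminescence. Media-only wells were set as complete cell-killing and DMSO as no toxicity.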
# HT1080 IDH1KD tx: kills HT-1080 cells with IDH1 knockdown | HT-1080 IDH1 knockdown viability, ATP luminescence, 48 h | Potency, µM (titrated, usually from 46.1 µM), without a hit: at the highest dose activity, negative = toxicity, usual class: cytotoxic | 360,000 compounds, 2% hits | AID 686971;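 further: 0% = DMSO wells and -100% = cell-free medium wells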
#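 Viability of IDH1-knockdown HT-1080 fibrosarcoma cells was assessed by CellTiter-Glo after 48 h at 37 °C with titrated compound; concentration-effect curves were classified by fit quality and response size.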
# Starred values were filed as active, the others as inactive; i = inactive; ? = inconclusive; nt = no result given. The call rests on the fitted dose curve; in most records, active means well fitted curve in the direction sought with a large enough effect; inconclusive means small, poorly fitted or top-dose-only effect, or another doubt; inactive means no such curve, though single readings can be large; an effect the other way counts as inactive or inconclusive. Potency means the concentration at half of the fitted maximal effect.
SMILES,KB-V1 MDR tox,HT1080NT lethal,TGFb inhibitor,KB-3-1 tox,HepG2 tox,HT1080 IDH1KD tx
CCOc1cc(C2C(C(=O)OC)=C(C)NC3=C2C(=O)c2ccccc23)c(Br)cc1O (configuration not stated),i,nt,?,i,-14%,nt
COc1ccccc1NC(=O)Nc1cccc(C)n1,?,23%,6%,21µM*,-1%,16%
C[C@@H](NC(=O)c1[nH]cnc1C(=O)Nc1ccccc1)c1ccccc1,?,-19%,14µM*,?,-26%,-25%
O=C(NCCSCc1ccc(Cl)cc1)C1CCN(S(=O)(=O)Cc2ccccc2)CC1,i,nt,-27%,i,-7%,nt
Cc1ccc(S(=O)(=O)Nc2ccc3c(c2)CC(=O)N([C@H](C)CO)C[C@@H](C)[C@H](CN(C)Cc2ccc(-c4ccccc4)cc2)O3)cc1,?,?,11µM*,?,-93%,?
COc1ccc2oc(C(=O)N3CCN(C/C=C/c4ccccc4)CC3)c(C)c2c1,i,-1%,-25%,i,-34%,-12%
CCn1c(CNC(=O)c2ccc(OC)cc2)nnc1SCC(=O)Nc1ccccc1,i,nt,?,i,1%,nt
CCCC12CN3CC(CCC)(CN(C1)C3c1c(C)[nH]c(=O)[nH]c1=O)C2=O (configuration not stated),i,nt,-3%,i,-6%,nt
CC(=O)NC(Cc1c(F)c(F)c(F)c(F)c1F)C(=O)NCC(N)C(=O)c1ccccc1 (configuration not stated),nt,15%,nt,nt,nt,-3%
COc1cccc(N2CCc3c(C)nc4ccc(Cl)cc4c32)c1,16µM*,?,?,?,-35%,21µM*
O=C(COC(=O)/C=C/c1ccccc1)Nc1ccc(Cl)cn1,i,3%,-16%,i,-8%,3%
c1ccc2nc(-c3nc4ccccc4o3)ccc2c1,i,10µM*,?,11µM*,-80%,13µM*
COc1cccc(/C=N/NC(=O)NC23CC4CC(CC(C4)C2)C3)c1O,?,?,?,?,-30%,18µM*
CCCCc1c(Cc2cccc(F)c2)ncn1CCc1ccccc1OC,?,16µM*,nt,?,nt,?
CCC(=O)c1ccc(N2CCN(C(=O)c3ccc(Br)cc3)CC2)c(F)c1,15µM*,5%,-5%,i,-7%,11%
Cc1c(C(=O)Nc2cccc(Oc3ccccc3)c2)sc(=O)n1Cc1ccc(F)cc1,?,2%,-8%,?,3%,0%
COc1ccc(S(=O)(=O)N2c3ccccc3OCC2C)cc1 (configuration not stated),?,0.65µM*,?,1.2µM*,-2%,0.65µM*
O=C(COc1ccccc1)Nc1cccc(-c2nc3cc4ccccc4cc3[nH]2)c1,9.2µM*,?,?,?,10µM*,?
CCCCOc1ccc(S(=O)(=O)Nc2ccc(NC(C)=O)cc2)cc1,21µM*,-1%,-7%,?,-25%,-12%
Cc1cccc(-c2noc(CN(C(=O)COc3ccc(Br)cc3C)C(C)C)n2)c1,i,nt,?,i,-28%,nt
Cc1ccsc1/C=C/c1ccc2cccc(O)c2n1,13µM*,13µM*,?,?,-30%,11µM*
NS(=O)(=O)c1ccc(CCNCc2cc(Br)ccc2OCc2ccccc2F)cc1,i,?,?,i,-85%,23µM*
CCc1cc(=O)oc2c(C)c3c(cc12)CN(CCc1ccccc1OC)CO3,i,nt,29%,i,-23%,nt
Cc1onc(-c2c(F)cccc2Cl)c1C(=O)Nc1cc2cc([N+](=O)[O-])ccc2oc1=O,i,-8%,-8%,i,0%,-2%
COc1ccc(NC(=O)CSc2nc(-c3cccc(C)c3)[nH]c2-c2ccccc2)cc1OC,?,nt,11µM*,?,-19%,nt
SMILES,KB-V1 MDR tox,HT1080NT lethal,TGFb inhibitor,KB-3-1 tox,HepG2 tox,HT1080 IDH1KD tx
COc1ccc(C(=O)NCC(=O)NCC2(N(C)C)CCCCC2)cc1OC,i,12%,0%,i,-20%,5%
COc1ccc(-c2cnc3c(NC=O)cc(-c4ccoc4)cn23)cc1OC,?,?,-19%,?,0%,?
CN1CCN(C(=O)c2ccc(CSc3ccc(Cl)cc3)cc2)CC1,7.3µM*,-1%,-5%,?,4%,3%
Cc1ccc2c(c1)C(=O)C(=O)N2CCCOc1ccccc1C,i,?,?,?,-21%,-29%
O=C(Nc1ccccc1Oc1ccccc1)c1cccc([N+](=O)[O-])c1,18µM*,-1%,10%,i,2%,-1%
Cc1ccc2c(=O)cc(C(=O)NCc3ccccc3)oc2c1,?,nt,-27%,i,-11%,nt
COC(=O)c1scc(-c2ccc(C)cc2)c1S(=O)(=O)Nc1cc(C)c(Cl)cc1OC,i,nt,-29%,i,-47%,nt
C=C1C(=O)[C@]23C[C@H]1CC[C@H]2[C@]1(C)[C@@H](OC(C)=O)CC[C@@](C)(C(=O)O)[C@H]1C[C@@H]3O,i,6.5µM*,5.6µM*,?,-79%,5.8µM*
CCOc1ccc(CN(CCc2ccc3c(c2)OCO3)Cc2cc(OC)c(OC)cc2OC)cc1,nt,nt,11µM*,nt,-24%,nt
Cc1ccc2[nH]cc(C(O)c3c[nH]c4ccc(C)cc34)c2c1,i,nt,10µM*,i,10%,nt
COc1ccc(NC(=O)CSc2nc(-c3cccs3)cc(C(F)(F)F)n2)cc1OC,?,nt,?,9.2µM*,-8%,nt
COc1cc(C(=O)Nc2ccc(Cl)c(C(F)(F)F)c2)cc(OC)c1OC,?,?,0%,i,8%,-17%
COc1ccc(-n2nnnc2-c2cnc3cc4c(cc3c2C)OCO4)cc1,9.2µM*,-2%,-5%,i,6%,-7%
CN(CC(=O)NC1CC1)S(=O)(=O)c1ccc(F)cc1,i,4%,-8%,i,0%,0%
CC(C)CC[n+]1ccccc1/C=C/c1ccc(N(C)C)cc1,i,?,33%,1.5µM*,-22%,23µM*
